Data published in the supplement of paper PMC8371130.
Structures can show the parent of a compound that is named as a salt.

system: HL-1; experiment: relative cell viability (CellTiter-Glo) vs DMSO control (% of DMSO control); higher = more viable cells; conditions: oxygen condition: normoxia 72 h; 5000 nM
In short: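 HL-1 mouse atrial cardiomyocytes were plated in 384-well plates at 1000 cells per well together with compounds at 40, 200, 1000 or 5000 nM in 0.01% DMSO. One day later, cells went to a hypoxic workstation (1% O2) for 48 h, then were reoxygenated for 24 h in a normal incubator, or stayed in normoxia for the same time. Cell viability was read by CellTiter-Glo luminescence and normalised to vehicle-treated control cells.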

SMILES	relative cell viability
CCN[C@H]1C[C@H](C)S(=O)(=O)c2sc(S(N)(=O)=O)cc21 [Dorzolamide HCL]	121
CNC[C@H](O)c1cccc(O)c1 [Phenylephrine HCl]	118
CN(CCOc1ccc(NS(C)(=O)=O)cc1)CCc1ccc(NS(C)(=O)=O)cc1 [Dofetilide]	107
O=C(O[C@H]1CN2CCC1CC2)N1CCc2ccccc2[C@@H]1c1ccccc1 [Solifenacin succinate]	113
CCCNCC(O)COc1ccccc1C(=O)CCc1ccccc1 (stereo not given) [Propafenone]	103
CN1CCOC(c2ccccc2)c2ccccc2C1 (stereo not given) [Nefopam HCl]	68.8
Clc1ccc(COC(Cn2ccnc2)c2ccc(Cl)cc2Cl)cc1 (stereo not given) [Econazole nitrate]	105
O=C1c2ccccc2C(=O)C1c1ccccc1 [Phenindione]	108
O=C1[C@H](CC[C@H](O)c2ccc(F)cc2)[C@@H](c2ccc(O)cc2)N1c1ccc(F)cc1 [Ezetimibe]	112
CN(C(=O)CN(CCO)CC(=O)N(C)C(C)(C)Cc1ccccc1)C(C)(C)Cc1ccccc1 [Oxethazaine]	128
N=C(N)NC(=N)N1CCOCC1 [Moroxydine]	114
O=C(O)C1(C(=O)O)CCC1.[NH2-].[NH2-].[Pt+2] [Carboplatin]	119
OC(CCN1CCCCC1)(c1ccccc1)C1CC2C=CC1C2 (stereo not given) [Biperiden HCl]	100
Cc1nccn1CC1CCc2c(c3ccccc3n2C)C1=O (stereo not given) [Ondansetron]	107
CCOC(=O)c1c(C)n(C)c2ccc(O)cc12 [Mecarbinate]	110
